Compound activity (PubChem)
An excerpt weighted towards active compounds, which were near 11% of everything screened.
G9a inh – inhibitors of human histone lysine methyltransferase G9a. G9a H3K9 monomethylation, AlphaScreen, 2 h. Potency, µM (series often up to 102 µM), actives largely listed as inhibitors. actives 8.8% (n = 350,000); also: nearly all actives have a fitted effect of over 75% in size
Target sequence (Q96KQ7 913-1193 limits assumed): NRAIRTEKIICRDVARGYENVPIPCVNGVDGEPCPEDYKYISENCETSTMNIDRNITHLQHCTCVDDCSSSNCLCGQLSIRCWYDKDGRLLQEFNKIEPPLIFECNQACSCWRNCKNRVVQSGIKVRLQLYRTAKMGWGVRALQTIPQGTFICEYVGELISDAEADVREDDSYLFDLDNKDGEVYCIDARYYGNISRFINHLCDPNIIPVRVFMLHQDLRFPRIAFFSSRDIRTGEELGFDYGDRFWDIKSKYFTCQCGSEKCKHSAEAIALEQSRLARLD
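Chemiluminescent proximity detection of H3K9 monomethylation, read after 10 min bead incubation in the dark. Reaction: 20 nM G9a, 500 nM biotin-H3K9 peptide, 20 uM SAM cofactor, 2 h, room temperature, following 15 min enzyme-compound preincubation.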
Tau ThT inhib – tau fibrillization inhibition (ThT binding); Potency, µM (titrated, usually from 57.4 µM), usual class: inhibitors; P10636; actives 2.1% (n = 270,000); AID 1460; recombinant tau K18 P301L, heparin-induced fibrillization, ThT fluorescence; also: nearly all actives have a fitted effect of over 55% in size
Target sequence (P10636 561-689 P618L limits assumed): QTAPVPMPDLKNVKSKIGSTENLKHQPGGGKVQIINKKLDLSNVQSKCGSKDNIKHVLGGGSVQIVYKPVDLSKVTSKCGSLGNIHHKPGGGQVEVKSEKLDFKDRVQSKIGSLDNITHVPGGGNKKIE
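Recombinant human tau K18 fragment […] carrying P301L, 15 uM unlabeled plus 0.24 uM Alexa 594-labeled, was fibrillized with 20 uM heparin in 100 mM sodium acetate pH 7 for 6 hr at 37 C; 30 uM ThT fluorescence read after 1 hr.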
Tau fibril FP – inhibitors of human tau fibril formation; P10636; K18 P301L tau heparin fibrillization, Alexa594 FP, 6 h; Potency, µM (doses to about 57.7 µM), actives largely listed as inhibitors; actives 0.39% (n = 280,000); also: nearly all actives have a fitted effect of over 55% in size
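Human tau K18 […] P301L fragment, 15 uM unlabeled plus 0.24 uM Alexa 594-labeled tau (final), with compound and 20 uM heparin in 100 mM sodium acetate pH 7; 6 hr at 37 C, then Alexa 594 FP read.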
FBPA coupling cs – inhibits coupling enzyme system, counter-screen for aldolase hits; coupling enzyme system counterscreen, AmpLite Red fluorescence; activity change, negative = inhibition, % at 58.2 µM, hits read low; AID 2472; actives 0.67% (n = 290,000); in the data active = activity change below about -30%
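Counterscreen lacking aldolase: glyceraldehyde-3-phosphate coupling-enzyme reagent preincubated 10 min at RT with compound (at 57.5 uM final), then substrate/coupling system with AmpLite Red added; fluorescence read at 525/598 nm after 20 min RT.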
Tau fluor cs – counter-screen for tau fibril formation inhibitors; tau K18 P301L (four-repeat tau fragment) Alexa594 fluorescence, heparin fibrillization; Potency, µM (series often up to 57.7 µM); actives 0.93% (n = 280,000); also: nearly all actives have a fitted effect of over 55% in size
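Human K18 P301L tau (15 uM unlabeled plus 0.24 uM Alexa 594-labeled, final) in 100 mM sodium acetate pH 7 was mixed with compound and 20 uM heparin and incubated 6 hr at 37 C.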
Sfp PPTase inh – blocks B. subtilis Sfp PPTase activity. Q9F4F7. Biochemical Sfp PPTase activity, qHTS. Potency, µM, hits mostly inhibitors. actives 3.5% (n = 310,000);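 also: the enzyme is Sfp with the accession as filed and its product quenches rhodamine fluorescence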
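After 15 min at room temperature with compound, 15 nM Sfp received 5 uM rhodamine-CoA plus 12.5 uM BHQ-2-ybbR (50 mM Hepes pH 7.6, 10 mM MgCl2). Rate came from the fluorescence difference over 30 min, ex 525/em 598 nm.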
Hits are given with their value; - = inactive; ? = inconclusive; . = no result shown; [ ] = dose if it differs, or a comment. Unless noted, calls follow the shape of the dose curve; as a rule, active = well fitted curve in the direction sought with a large enough effect; inconclusive = small, poorly fitted or top-dose-only effect, or another doubt; inactive = no such curve, though single readings can be large; an effect the other way counts as inactive or inconclusive.

SMILES | G9a inh | Tau ThT inhib | Tau fibril FP | FBPA coupling cs | Tau fluor cs | Sfp PPTase inh
N#Cc1ccccc1NC(=O)C(=O)NCCc1csc2nc(-c3cccc(F)c3)nn12 | - | - | - | . | - | .
CCCC(=O)Nc1nc(C)c(-c2csc(Nc3ccccc3C)n2)s1 | 11.2µM | ? | ? | - | - | 20µM
CCOc1ccccc1CN1C(=O)NC2(CCCCCC2)C1=O | - | . | . | - | . | -
COc1ccc(OC)c(C(=O)NC(CC(N)=O)c2ccc(NCCOc3ccccc3)c([N+](=O)[O-])c2)c1 (centres undefined) | . | . | . | - | . | -
Cc1ccc(NC(=O)CN(C)CC(=O)Nc2ccccc2Oc2ccccc2)cc1 | 35µM | - | - | - | - | ?
COc1ccc2c(c1)Cc1sc(NC(C)=O)nc1-2 | -[12.7 µM] | 31.6µM | ? | -31.2 | ? | 20µM
O=C(Nc1ccc(OCC(F)(F)C(F)F)c(C(F)(F)F)c1)c1ccccc1O | - | ? | 25.1µM | - | ? | -
CCOCCn1c2ccccc2c2nc3ccccc3nc21 | - | . | . | - | . | -
Cc1ccc(-c2noc(-c3nnn(-c4ccc(Br)cc4F)c3C)n2)cc1 | - | - | - | . | - | .
O=C(O)Cc1ccc(O)c(O)c1 | 0.24µM | ? | ? | - | - | 40µM
Cc1ccc(NC(=O)C(=O)NNC(=O)c2cccs2)cc1 | 3.98µM | - | - | - | - | -
Cc1cc(C(=O)CCC(=O)N(C)CC(=O)Nc2ccccc2Br)c(C)s1 | - | . | . | . | . | .
COc1ccc(C(=O)/C=C/c2cn(CN3CCN(C)CC3)c3ccccc23)cc1 | - | 13µM | - | - | 18µM[quencher] | -
CCOC(=O)c1sc(NC(=O)/C=C/c2cnn(CC)c2C)c(C(=O)OCC)c1C | ? | - | - | - | - | 25.1µM
Cc1ccc2nc(-c3ccccc3F)c(Nc3ccc(Cl)cc3)n2c1 | ? | - | - | . | ? | .
CCOC(=O)Cn1nnnc1C(CC)N(Cc1cccs1)Cc1cc2cc(C)ccc2[nH]c1=O (centres undefined) | - | - | - | - | - | -
O=C(/C=C/c1cccc(F)c1)N1CCN(c2ccccn2)CC1 | - | - | - | - | - | -
Nc1c(Cl)ncnc1N/N=C/c1ccccn1 | ? | ? | - | - | - | -
Cc1ccc(C(=O)OCC(=O)NCc2cccc(Cl)c2)cc1S(=O)(=O)N1CCCCC1 | - | . | . | . | . | .
CCn1c(SCC(=O)c2ccccc2)nc2sc3c(c2c1=O)CCN(C)C3 | 25µM | ? | ? | - | - | 50µM
NC(=S)N/N=C\c1c2ccccc2cc2ccccc12 | 7.1µM | ? | - | - | ? | -
CCOC(=O)c1sc(NC(=O)CC)nc1C | - | - | - | - | - | -
C/C(=N\Nc1cccc(C(=O)O)c1)c1cc2ccccc2o1 | 50µM | ? | - | - | - | -
CC(C)(C)C1=Nn2c(nnc2-c2ccccn2)SC1 | ? | - | - | - | - | 56µM
COC(=O)c1ccccc1NC(=S)NC(NC(=O)c1ccco1)C(Cl)(Cl)Cl (centres undefined) | 2.2µM | - | ? | - | ? | -
SMILES | G9a inh | Tau ThT inhib | Tau fibril FP | FBPA coupling cs | Tau fluor cs | Sfp PPTase inh
O=C(CN1CCN(Cc2ccccc2Cl)CC1)N/N=C/C=C/c1ccco1 | ? | ? | - | - | - | -
Cc1cc(C)c(OCC(=O)Nc2cc(C(=O)O)cc(C(=O)O)c2)cc1C | - | - | - | - | - | -
O=C(Cc1ccc2ccccc2c1)Nc1ccccc1Br | - | . | . | - | . | -
COC(=O)CSc1ccnc2cc(Cl)ccc12 | - | - | - | - | - | -
O=C(Nc1nccs1)c1ccc(-c2ccc([N+](=O)[O-])cc2)o1 | . | ? | - | - | - | 25µM
O=S(=O)(NCCc1cn2ccccc2n1)c1ccc2c(c1)CCCC2 | 50.1µM | - | - | - | - | -
Cn1c(=O)c2c(nc(NC(Cc3ccccc3)C(=O)O)n2Cc2ccccc2)n(C)c1=O (centres undefined) | 56.2µM | - | - | - | - | -
CC(C)(C)c1cc(-c2nc(N)nc(N)n2)cc(C(C)(C)C)c1 | - | ? | 28.2µM | - | - | -
O=c1c2ccccc2nc(N/N=C/c2ccc(O)cc2)n1O | ? | ? | - | - | - | 35.5µM
Cc1nc([N+](=O)[O-])c(SCC(O)CCl)n1Cc1ccc(Cl)cc1 (centres undefined) | 28µM | - | - | - | - | -
COc1ccc(/C(=N\Nc2ccccc2C(=O)O)c2ccccc2)cc1 | 35µM | ? | ? | - | - | -
Cc1cc(=S)[nH]c(=S)[nH]1 | . | - | - | - | - | 44.7µM
COc1ccc(CN2CCSCC2)cc1O | 13µM | - | - | - | - | -
Cc1ccc(C(=O)NNC(=O)C(C)Sc2nc(N)cc(N)n2)cc1 (centres undefined) | - | - | - | - | - | -
CCOC(=O)C(NC(=O)NC1CCCCC1)(c1ccccc1)C(F)(F)F (centres undefined) | - | - | ? | - | - | -
Cc1ccc(C(=O)OCC(=O)N2CCOCC2)cc1 | - | . | . | - | . | -
O=C(CSc1nc2c([nH]c3ccccc32)c(=O)n1-c1ccccc1)Nc1ccc(Cl)c(Cl)c1 | - | ? | - | . | - | .
CN/C=C1\C(=O)C(C)(C)Oc2ccc3ccc(=O)oc3c21 | - | - | - | - | - | -
O=C(CCNc1ccccc1)c1cccc([N+](=O)[O-])c1 | 18µM | - | - | - | - | -
CC(=O)c1nn(-c2ccc(OC(F)(F)F)cc2)nc1Nc1ccc(C)cc1 | - | - | - | . | - | .
CN(CC(=O)Nc1cccc(F)c1)C(=O)c1ccc2c(c1)OCCO2 | 10µM | . | . | . | . | .
Cc1ccsc1C(=O)OCC(=O)Nc1cccc(S(=O)(=O)N2CCOCC2)c1 | - | - | ? | - | - | -
Cc1ccc(NC(=O)c2cc(N3C(=O)CCC3=O)ccc2N2CCOCC2)cc1 | - | - | - | - | - | -
Clc1ccc(-c2noc3ncnc(N4CCCCC4)c23)cc1 | - | - | - | . | - | .
O=C(CSc1nnc(-c2ccc(O)cc2)n1Cc1ccco1)c1ccccc1 | 50µM | ? | - | - | - | ?
CSCCC(NC(=O)c1cccc(C)c1)C(=O)OCC(=O)Nc1c(C)nn(-c2ccccc2)c1C (centres undefined) | -[12.7 µM] | . | . | . | . | .
CC(C)c1nn2c(=O)cc(COC(=O)c3ccccc3NC(=O)c3cccc(Cl)c3)nc2s1 | - | - | - | . | - | .
